# Measured values from PubChem BioAssay (EPA / NIEHS).
# Activity calls are given as the source filed them. How the source made its calls: active means hit-call score of the fitted dose curve at least 0.9, where 1 is the maximum; inactive means score below 0.9.
# Columns and labels:
# Settings in all cases: mRNA level, 48 h; actives raise or lower the signal
# [1] = read-out: Bcl-2 (BAX) gene, BAX (gene 581); experiment: LTEA_HepaRG_BAX: Life Technologies and Expression Analysis (LTEA) Assay for Bcl-2 (BAX) gene using HepaRG (AID 2283470)
# How it was run: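 Human HepaRG cells treated in duplicate for 48 h across eight concentrations (max 100 uM, 0.5% DMSO); BAX expression measured by qRT-PCR.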
# [2] = read-out: adenosine kinase (ADK) gene, ADK (gene 132); experiment: LTEA_HepaRG_ADK: Life Technologies and Expression Analysis (LTEA) Assay for adenosine kinase (ADK) gene using HepaRG (AID 2283471)
# How it was run: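 Read-out is ADK transcript level measured by qRT-PCR and normalised to three housekeeping genes. Cells are human HepaRG, dosed for 48 h at up to 100 uM in 0.5% DMSO. Gain or loss of signal is fitted against DMSO controls.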
# [3] = read-out: Alpha-fetoprotein (AFP) gene, AFP (gene 174); experiment: LTEA_HepaRG_AFP: Life Technologies and Expression Analysis (LTEA) Assay for Alpha-fetoprotein (AFP) gene using HepaRG (AID 2283472)
# How it was run: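 Measures AFP mRNA change in HepaRG after 48 h chemical exposure (8 half-log concentrations, highest 100 uM, 0.5% DMSO). Fold change relative to DMSO, fitted in both directions.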
# BCL2L11 (gene 10018) = experiment: LTEA_HepaRG_BCL2L11: Life Technologies and Expression Analysis (LTEA) Assay for Bcl-2 (BCL2L11) gene using HepaRG (AID 2283473)
# How it was run: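 Differentiated human HepaRG cells were exposed 48 h in serum-free induction medium to eight half-log concentrations up to 100 uM in 0.5% DMSO, in duplicate. BCL2L11 mRNA was quantified by TaqMan qRT-PCR, normalized to ACTB, GAPDH and POLR2A; induction or repression fitted versus DMSO.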
# [4] = read-out: Apolipoprotein A-V (APOA5) gene, APOA5 (gene 116519); experiment: LTEA_HepaRG_APOA5: Life Technologies and Expression Analysis (LTEA) Assay for Apolipoprotein A-V (APOA5) gene using HepaRG (AID 2283474)
# How it was run: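 Differentiated HepaRG cells in serum-free induction medium, exposed 48 h in duplicate to eight half-log concentrations topping at 100 uM (0.5% DMSO). APOA5 mRNA by Fluidigm TaqMan qRT-PCR, normalized to ACTB, GAPDH and POLR2A; bidirectional fit versus DMSO.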
# [5] = read-out: Bcl-2 (BID) gene, BID (gene 637); experiment: LTEA_HepaRG_BID: Life Technologies and Expression Analysis (LTEA) Assay for Bcl-2 (BID) gene using HepaRG (AID 2283476)
# How it was run: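 Assay used HepaRG hepatic cells treated 48 h in serum-free medium with half-log dilutions from 100 uM. Endpoint: BID mRNA, qRT-PCR, normalized to ACTB/GAPDH/POLR2A.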
# [6] = read-out: Cytochrome P450 (CYP24A1), CYP24A1 (gene 1591); experiment: LTEA_HepaRG_CYP24A1: Life Technologies and Expression Analysis (LTEA) Assay for Cytochrome P450 (CYP24A1) using HepaRG (AID 2283478)
# How it was run: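 HepaRG cells plated 48 h, then exposed in duplicate in serum-free induction medium for 48 h to 8-point half-log series from 100 uM in 0.5% DMSO. CYP24A1 mRNA by Fluidigm qRT-PCR, normalized to ACTB, GAPDH, POLR2A; bidirectional fit versus DMSO.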
# [7] = read-out: Cytochrome P450 (CYP1A2), CYP1A2 (gene 1544); experiment: LTEA_HepaRG_CYP1A2: Life Technologies and Expression Analysis (LTEA) Assay for Cytochrome P450 (CYP1A2) using HepaRG (AID 2283479)
# How it was run: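 Differentiated human HepaRG cells in serum-free induction medium exposed 48 hours in duplicate to 8 half-log concentrations from 100 uM, 0.5% DMSO. CYP1A2 mRNA quantified by qRT-PCR, normalized to ACTB, GAPDH and POLR2A; bidirectional fitting versus DMSO.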
# [8] = read-out: cysteine-aspartic acid protease (CASP8), CASP8 (gene 841); experiment: LTEA_HepaRG_CASP8: Life Technologies and Expression Analysis (LTEA) Assay for cysteine-aspartic acid protease (CASP8) using HepaRG (AID 2283480)
# How it was run: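 qRT-PCR readout of CASP8 mRNA, normalized to three housekeeping genes, after 48 h chemical exposure of HepaRG cells; 8-point half-log series, top 100 uM, 0.5% DMSO vehicle. Bidirectional curve fitting against DMSO baseline.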
# [9] = read-out: Cytochrome P450 (CYP2B6), CYP2B6 (gene 1555); experiment: LTEA_HepaRG_CYP2B6: Life Technologies and Expression Analysis (LTEA) Assay for Cytochrome P450 (CYP2B6) using HepaRG (AID 2283481)
# How it was run: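 Differentiated human HepaRG cells in serum-free induction medium, dosed in duplicate for 48 h over 8 half-log concentrations topping at 100 uM (0.5% DMSO). CYP2B6 mRNA measured by TaqMan qRT-PCR, normalized to ACTB, GAPDH, POLR2A; bidirectional fit versus DMSO.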
# [10] = read-out: Cytochrome P450 2C19 (Homo sapiens) (UniProt P33261); experiment: LTEA_HepaRG_CYP2C19: Life Technologies and Expression Analysis (LTEA) Assay for CYP2C19 using HepaRG (AID 2283482)
# How it was run: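 Differentiated HepaRG cells in serum-free induction medium exposed 48 h in duplicate, 8 concentrations from 100 uM by half-log steps in 0.5% DMSO. CYP2C19 mRNA measured by TaqMan qRT-PCR, normalized to ACTB, GAPDH, POLR2A. Bidirectional fit versus DMSO.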
# CYP2C8 (gene 1558) = experiment: LTEA_HepaRG_CYP2C8: Life Technologies and Expression Analysis (LTEA) Assay for CYP2C8 using HepaRG (AID 2283483)
# How it was run: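 HepaRG (human liver line), 48 h chemical exposure, 8-pt half-log series from 100 uM, 0.5% DMSO vehicle. Readout: CYP2C8 transcript by qRT-PCR, housekeeping-normalized. Bidirectional fit vs DMSO baseline.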
# CYP2E1 (gene 1571) = experiment: LTEA_HepaRG_CYP2E1: Life Technologies and Expression Analysis (LTEA) Assay for CYP2E1 using HepaRG (AID 2283485)
# How it was run: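 Assay uses 48 h exposure of HepaRG hepatic cells, eight concentrations to 100 uM. Expression of CYP2E1 is quantified by TaqMan qRT-PCR with ACTB, GAPDH and POLR2A normalization; curves fitted in both directions relative to vehicle.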
# CYP4A11 (gene 1579) = experiment: LTEA_HepaRG_CYP4A11: Life Technologies and Expression Analysis (LTEA) Assay for CYP4A11 using HepaRG (AID 2283486)
# How it was run: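 Differentiated HepaRG cells, 48 h after plating, exposed in duplicate for 48 h to 8 half-log concentrations up to 100 uM in 0.5% DMSO in serum-free induction medium. CYP4A11 mRNA measured by TaqMan qRT-PCR, normalized to ACTB, GAPDH and POLR2A.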
# [11] = read-out: Cytochrome P450 3A4 (Homo sapiens) (UniProt P08684); experiment: LTEA_HepaRG_CYP3A4: Life Technologies and Expression Analysis (LTEA) Assay for CYP3A4 using HepaRG (AID 2283487)
# How it was run: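 HepaRG, 48 h exposure, 8-pt CRC from 100 uM (half-log), 0.5% DMSO, duplicates; serum-free induction medium. Readout: CYP3A4 mRNA, qRT-PCR, ACTB/GAPDH/POLR2A normalization. Bidirectional fit vs DMSO.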
# [12] = read-out: DNA damage-inducible transcript 3 (DDIT3), DDIT3 (gene 1649); experiment: LTEA_HepaRG_DDIT3: Life Technologies and Expression Analysis (LTEA) Assay for DNA damage-inducible transcript 3 (DDIT3) using HepaRG (AID 2283488)
# How it was run: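 Eight-point concentration-response (100 uM highest, half-log dilutions) in HepaRG, 48 h, duplicate wells. Endpoint: qRT-PCR mRNA, normalized (ACTB, GAPDH, POLR2A), bidirectional fitting with DMSO as baseline.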
# [13] = read-out: Pro-epidermal growth factor (Homo sapiens) (UniProt P01133); experiment: LTEA_HepaRG_EGF: Life Technologies and Expression Analysis (LTEA) Assay for Epidermal growth factor (EGF) using HepaRG (AID 2283489)
# How it was run: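 HepaRG cells (~100,000/well, 48 h pre-culture) exposed in duplicate for 48 h in serum-free induction medium to 8 half-log concentrations up to 100 uM in 0.5% DMSO. EGF mRNA by qRT-PCR, normalized to ACTB/GAPDH/POLR2A; bidirectional fit versus DMSO.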
# [14] = read-out: Early growth response protein 1 (EGR1) transcription factor, EGR1 (gene 1958); experiment: LTEA_HepaRG_EGR1: Life Technologies and Expression Analysis (LTEA) Assay for Early growth response protein 1 (EGR1) transcription factor using HepaRG (AID 2283490)
# How it was run: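 HepaRG, 48 h exposure, 8-pt half-log series from 100 uM, 0.5% DMSO vehicle; EGR1 transcript by TaqMan qRT-PCR (Fluidigm array), housekeeping-normalized; bidirectional fit relative to DMSO baseline.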
# [15] = read-out: Ezrin (EZR), EZR (gene 7430); experiment: LTEA_HepaRG_EZR: Life Technologies and Expression Analysis (LTEA) Assay for Ezrin (EZR) using HepaRG (AID 2283491)
# How it was run: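 Read-out is EZR transcript level by qRT-PCR, normalized to three housekeeping genes and fitted bidirectionally against the DMSO control. Human HepaRG cells received test chemicals for 48 h at eight half-log concentrations up to 100 uM in 0.5% DMSO.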
# [16] = read-out: Cytochrome P450 3A7 (Homo sapiens) (UniProt P24462); experiment: LTEA_HepaRG_CYP3A7: Life Technologies and Expression Analysis (LTEA) Assay for CYP3A7 using HepaRG (AID 2283492)
# How it was run: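 Differentiated HepaRG cells in serum-free induction medium exposed 48 h in duplicate to 8-point half-log series from 100 uM top in 0.5% DMSO. CYP3A7 mRNA by qRT-PCR, normalized to ACTB/GAPDH/POLR2A, bidirectional fit versus DMSO.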
# Chain of Cytochrome P450 3A4 (Homo sapiens) (P08684 whole entry, looked up): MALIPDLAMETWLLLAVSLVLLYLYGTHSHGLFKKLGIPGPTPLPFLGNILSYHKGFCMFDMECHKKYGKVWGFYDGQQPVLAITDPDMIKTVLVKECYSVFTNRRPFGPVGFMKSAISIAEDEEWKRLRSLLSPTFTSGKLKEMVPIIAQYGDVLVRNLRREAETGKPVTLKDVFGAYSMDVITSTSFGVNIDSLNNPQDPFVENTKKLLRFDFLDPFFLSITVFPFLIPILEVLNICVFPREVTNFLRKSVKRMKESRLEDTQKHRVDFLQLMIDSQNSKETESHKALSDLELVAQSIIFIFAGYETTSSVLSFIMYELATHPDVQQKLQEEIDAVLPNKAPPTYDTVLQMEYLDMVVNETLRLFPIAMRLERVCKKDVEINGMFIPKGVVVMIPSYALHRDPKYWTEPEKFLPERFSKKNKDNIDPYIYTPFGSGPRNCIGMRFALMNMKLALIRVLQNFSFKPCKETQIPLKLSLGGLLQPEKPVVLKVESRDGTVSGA
# Chain of Cytochrome P450 3A7 (Homo sapiens) (P24462 whole entry, looked up): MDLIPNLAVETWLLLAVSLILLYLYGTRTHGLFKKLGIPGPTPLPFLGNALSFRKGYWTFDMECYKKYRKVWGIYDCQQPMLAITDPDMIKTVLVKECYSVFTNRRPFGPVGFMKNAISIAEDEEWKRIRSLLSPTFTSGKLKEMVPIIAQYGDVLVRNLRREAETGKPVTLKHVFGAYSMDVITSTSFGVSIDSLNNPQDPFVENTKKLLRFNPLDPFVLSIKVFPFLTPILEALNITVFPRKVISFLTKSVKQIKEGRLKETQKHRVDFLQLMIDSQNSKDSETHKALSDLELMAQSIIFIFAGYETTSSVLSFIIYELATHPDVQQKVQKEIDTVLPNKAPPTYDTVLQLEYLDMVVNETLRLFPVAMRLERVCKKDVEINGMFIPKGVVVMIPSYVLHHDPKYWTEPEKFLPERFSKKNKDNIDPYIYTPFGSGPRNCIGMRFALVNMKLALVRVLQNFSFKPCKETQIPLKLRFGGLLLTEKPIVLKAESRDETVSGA
# Chain of Cytochrome P450 2C19 (Homo sapiens) (P33261 whole entry, looked up): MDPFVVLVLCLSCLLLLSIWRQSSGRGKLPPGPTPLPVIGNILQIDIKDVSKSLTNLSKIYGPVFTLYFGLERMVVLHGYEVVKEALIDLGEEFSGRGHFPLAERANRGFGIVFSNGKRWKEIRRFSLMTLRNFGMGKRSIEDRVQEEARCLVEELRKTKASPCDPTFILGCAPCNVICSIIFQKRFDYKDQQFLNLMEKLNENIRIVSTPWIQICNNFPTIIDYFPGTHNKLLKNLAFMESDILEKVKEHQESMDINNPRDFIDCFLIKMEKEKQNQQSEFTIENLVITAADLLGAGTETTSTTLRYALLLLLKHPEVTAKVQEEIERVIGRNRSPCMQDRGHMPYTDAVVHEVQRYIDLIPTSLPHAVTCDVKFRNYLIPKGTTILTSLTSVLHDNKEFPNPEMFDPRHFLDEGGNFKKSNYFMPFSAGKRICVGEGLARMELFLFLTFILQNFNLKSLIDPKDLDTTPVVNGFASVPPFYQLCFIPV
smiles,measurement,setting,value
Cn1sc(Cl)cc1=O,outcome,[1],inactive
same,outcome,[2],inactive
same,outcome,[3],inactive
same,outcome,BCL2L11 (gene 10018),inactive
same,outcome,[4],inactive
same,outcome,[5],inactive
same,outcome,[6],inactive
same,outcome,[7],inactive
same,outcome,[8],inactive
same,outcome,[9],inactive
same,outcome,[10],inactive
same,outcome,CYP2C8 (gene 1558),inactive
same,outcome,CYP2E1 (gene 1571),inactive
same,outcome,CYP4A11 (gene 1579),inactive
same,outcome,[11],inactive
same,outcome,[12],inactive
same,outcome,[13],inactive
same,outcome,[14],inactive
same,outcome,[15],inactive
same,outcome,[16],inactive
CC(C)(OO)c1ccccc1,outcome,[1],inactive
same,outcome,[2],inactive
same,outcome,[3],inactive
same,outcome,BCL2L11 (gene 10018),inactive
same,outcome,[4],inactive
same,outcome,[5],inactive
same,outcome,[6],inactive
same,AC50,[7],50 µM (active)
same,outcome,[8],inactive
same,AC50,[9],22.9 µM (active)
same,outcome,[10],inactive
same,outcome,CYP2C8 (gene 1558),inactive
same,outcome,CYP2E1 (gene 1571),inactive
same,outcome,CYP4A11 (gene 1579),inactive
same,outcome,[11],inactive
same,outcome,[12],inactive
same,outcome,[13],inactive
same,outcome,[14],inactive
same,outcome,[15],inactive
same,outcome,[16],inactive
O=C(O)C(F)(F)C(F)(F)C(F)(F)C(F)(F)C(F)(F)C(F)(F)C(F)(F)C(F)(F)C(F)(F)C(F)(F)F,outcome,[1],inactive
same,outcome,[2],inactive
same,outcome,[3],inactive
same,AC50,BCL2L11 (gene 10018),47.8 µM (active)
same,outcome,[4],inactive
same,outcome,[5],inactive
same,outcome,[6],inactive
same,AC50,[7],41.6 µM (active)
same,outcome,[8],inactive
same,AC50,[9],47.8 µM (active)
same,outcome,[10],inactive
same,outcome,CYP2C8 (gene 1558),inactive
same,AC50,CYP2E1 (gene 1571),57 µM (active)
same,AC50,CYP4A11 (gene 1579),21.5 µM (active)
same,outcome,[11],inactive
same,outcome,[12],inactive
same,outcome,[13],inactive
same,outcome,[14],inactive
same,outcome,[15],inactive
same,outcome,[16],inactive
O=C(O)C(F)(F)C(F)(F)C(F)(F)C(F)(F)C(F)(F)C(F)(F)F,outcome,[1],inactive
same,outcome,[2],inactive
same,outcome,[3],inactive
same,outcome,BCL2L11 (gene 10018),inactive
same,outcome,[4],inactive
same,outcome,[5],inactive
same,outcome,[6],inactive
same,outcome,[7],inactive
same,outcome,[8],inactive
same,AC50,[9],24.9 µM (active)
same,AC50,[10],0.576 µM (active)
same,outcome,CYP2C8 (gene 1558),inactive
same,outcome,CYP2E1 (gene 1571),inactive
same,AC50,CYP4A11 (gene 1579),18.6 µM (active)
same,outcome,[11],inactive
same,outcome,[12],inactive
same,outcome,[13],inactive
same,outcome,[14],inactive
same,outcome,[15],inactive
same,AC50,[16],35 µM (active)
